Screening data deposited in PubChem by The Scripps Research Institute Molecular Screening Center.
Sampled rows, rich in hits. Any-hit rate of the full collection: about 3.5%.
GPR151 ag = human GPR151 activation. Q8TDV0. PathHunter beta-arrestin GPR151 cells, luminescence. activation, % at 11.2 µM. 650,000 tested, 1% active. AID 1508602; in the data active = activation above about 4.9%
FBW7 act = human FBW7 E3 ligase activation, primary screen. AlphaScreen FBW7–phospho-cyclin E peptide binding, activator screen. normalized activity (activation), % at 26.1 µM. 650,000 tested, 0.13% active. AID 1259310; in the data active = normalized activity above about 1.9%;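 note: purified mutant Fbw7 with reduced substrate affinity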
TEAD-YAP block = TEAD-YAP interaction inhibition; AID 1259422; inhibition, % at 9.12 µM; 640,000 tested, 1.4% active; HEK-TIYL cells, TEAD-Gal4/YAP UAS-luciferase luminescence; in the data active = inhibition above about 32%
MITF primary = blocks human microphthalmia-associated transcription factor. O75030. AlphaScreen MITF homodimerization, bead proximity signal. inhibition, % at 2.6 µM. 650,000 tested, 0.91% active. AID 1259374; in the data active = inhibition above about 50%
Target sequence (O75030 whole entry, looked up): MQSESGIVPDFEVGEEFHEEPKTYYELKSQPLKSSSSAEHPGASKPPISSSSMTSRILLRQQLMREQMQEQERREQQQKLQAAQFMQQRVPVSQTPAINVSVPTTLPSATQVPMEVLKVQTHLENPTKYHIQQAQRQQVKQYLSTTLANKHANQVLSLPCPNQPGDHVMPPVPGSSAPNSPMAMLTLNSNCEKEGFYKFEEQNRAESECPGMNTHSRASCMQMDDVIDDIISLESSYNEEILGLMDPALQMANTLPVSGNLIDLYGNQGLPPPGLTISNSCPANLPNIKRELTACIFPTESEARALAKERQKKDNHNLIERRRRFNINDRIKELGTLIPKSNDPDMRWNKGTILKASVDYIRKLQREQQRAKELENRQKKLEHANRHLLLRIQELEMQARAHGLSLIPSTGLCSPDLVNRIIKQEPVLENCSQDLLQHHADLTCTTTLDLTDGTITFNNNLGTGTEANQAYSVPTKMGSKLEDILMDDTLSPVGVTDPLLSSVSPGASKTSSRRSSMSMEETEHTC
Numbers stand for hits; - = inactive; . = no result given.

SMILES	GPR151 ag	FBW7 act	TEAD-YAP block	MITF primary
Cc1ccc(C)c(NS(=O)(=O)c2c(C)ccc3nsnc23)c1	-	-	-	-
Cc1cc2oc(C(=O)Nc3cccnc3)c(C)c2cc1C	-	-	-	-
COc1ccc(S(=O)(=O)Oc2c(OC)cc(C=O)cc2OC)cc1	-	-	39	-
O=C1N=C(N2CCOCC2)S/C1=C\c1ccc(O)cc1	-	-	39	-
COc1ccc(OCC(O)CN2CCC(CN3C(=O)c4cccc5cccc(c45)C3=O)CC2)c(C(C)(C)C)c1 (stereo unspecified)	-	-	-	-
CC1CCCN(CCCNS(=O)(=O)c2ccc3c(c2)oc(=O)n3C)C1 (stereo unspecified)	-	-	-	-
COc1ccccc1C1C2CN(Cc3ccccc3)CC=C2C(C#N)=C(N)C1(C#N)C#N (stereo unspecified)	-	1.9	-	-
O=C(NCc1cccc(C(F)(F)F)c1)c1ccc2nc(Nc3ccc(-n4ccnc4)cc3)sc2c1	-	-	-	-
Cn1cnnc1SCC(=O)Nc1ccc(C(N)=O)cc1	-	-	33	-
CCN(CC)CCCNC(=O)c1ccc(NC2=NC3CS(=O)(=O)CC3S2)cc1 (stereo unspecified)	-	-	-	-
O=[N+]([O-])c1cccc(-c2nc(-c3ccccc3Cl)no2)c1	-	2.1	-	-
CSc1nnc(NC(=O)c2ccc(C(C)(C)C)cc2)s1	-	-	32	-
COCCOCCCN1CCC2(CC1)NC(=O)Cc1ccccc12	-	-	-	-
COc1ccc(COCC(O)CN2CCN(C(C)=O)CC2)cc1 (stereo unspecified)	-	-	-	-
Cc1[nH]cnc1CN1CCCC(C(=O)c2ccc(Oc3ccccc3)cc2)C1 (stereo unspecified)	-	-	33	-
COc1ccc(-c2csc3ncnc(NCCCO)c23)cc1	-	-	-	-
Oc1ccccc1-c1cc(-c2ccc(F)cc2)no1	-	-	-	-
Cn1c(=O)oc2cc(S(=O)(=O)N3CCN(C4CCCCC4)CC3)ccc21	-	-	-	-
Cc1cc(CSC(=N)N)c(O)c(C(C)(C)C)n1	-	-	-	-
Cc1ccc(Cc2cnc(NC(=O)/C=C/c3ccco3)s2)cc1	-	-	58	-
Fc1ccccc1-c1cc(NCCCN2CCOCC2)nc(-c2ccccn2)n1	-	-	37	-
Cc1cc(-c2nc3ccccc3s2)ccc1N	-	-	81	-
CC(C)(C)OC(=O)NCCCC1=CC2=CC(=O)C(C)(OC(=O)CCc3ccccc3)C(=O)C2=CO1 (stereo unspecified)	-	-	.	-
O=C(c1cccc(F)c1)N1CCC(Cn2cnc3ccccc32)CC1	-	-	-	-
CCN(C(=O)CN1C(=O)CCc2ccccc21)c1ccccc1	-	-	-	-
SMILES	GPR151 ag	FBW7 act	TEAD-YAP block	MITF primary
COC(=O)c1cc(NC(=O)C2CCCCC2C(=O)O)cc(C(=O)OC)c1 (stereo unspecified)	-	-	-	-
O=C1c2cccc3cccc(c23)C(=O)N1CCNCCO	-	-	64	-
COc1cccc(C(=O)NCCCc2ccccc2)c1OC	-	-	-	-
Cc1nc2cc(-c3cccc(F)c3)nn2c(C)c1CCC(=O)O	-	-	42.9	-
COc1cccc(C2CC(c3ccc(Br)cc3)=NN2C(=O)CSc2nnc(CNC(=O)c3ccccc3)n2C)c1OC (stereo unspecified)	-	-	-	-
c1cc(Nc2nc(NCCN3CCOCC3)c3ncn(-c4ccsc4)c3n2)ncn1	-	-	37	-
O=S(=O)(NC1CC2CCC1C2)c1ccc2ccccc2c1 (stereo unspecified)	-	-	-	-
CC(C)n1cnc2c(NC3CC3)nc(Nc3cnccn3)nc21	-	-	38	-
O=C(N/N=C/c1ccccc1O)c1cccc2cc[nH]c12	-	-	81	-
CC(C)NC(=O)CN(c1ccc(Br)cc1)S(C)(=O)=O	-	1.9	-	-
COCCSc1nsc(NC(=O)Nc2cccc(C(C)=O)c2)n1	-	-	33	-
O=C(NNS(=O)(=O)c1ccc2ccccc2c1)c1ccc(Br)cc1	-	-	-	-
N#CC1=C(N)Oc2cc(N)ccc2C1C1CCCCC1 (stereo unspecified)	-	-	46	-
COc1ccc(N(C(C)C(=O)Nc2cc([N+](=O)[O-])ccc2OC)S(C)(=O)=O)cc1 (stereo unspecified)	-	-	50.5	-
OCCCNc1ccc2ncc(-c3ccsc3)n2n1	-	-	51	-
COc1ccc(/C=N/NC(=O)c2ccccc2O)cc1O	-	-	-	-
OCC1CCCN1c1nccc(NCc2cccc(C(F)(F)F)c2)n1 (stereo unspecified)	-	-	43	-
O=C(c1ccc2cncc(-c3ccccc3)c2n1)N1CCOCC1	-	-	36	-
c1ccc(CN2CCC(Nc3nc(N4CCOCC4)nc4c3ncn4-c3ccsc3)CC2)cc1	-	-	44	-
NC(=O)N/N=C/c1c2ccccc2cc2ccccc12	-	2.0	-	-
Cc1ccc(OCCCCN2CCNCC2)c(C(C)(C)C)c1	-	-	-	-
CCC(CC)=NNc1ccc([N+](=O)[O-])cc1S(=O)(=O)Nc1ccc(OC)cc1	-	-	-	-
Cc1cnc(-c2c(C)noc2C)nc1NCCc1ccc(O)cc1	-	-	-	-
Cc1sc(NC(=O)c2ccncc2)nc1-c1ccc2c(c1)CCN2C(=O)C1CC1	-	-	38.4	-
Cc1onc(-c2c(Cl)cccc2Cl)c1C(=O)Nc1nc2ccc([N+](=O)[O-])cc2s1	-	-	49	-
SMILES	GPR151 ag	FBW7 act	TEAD-YAP block	MITF primary
Cc1c(C(=O)OC(C)C)[nH]c2c1C(=O)CC(c1cccs1)C2 (stereo unspecified)	-	-	60.1	-
COc1ccc(/C=C2/C(=O)NC(=O)N(c3ccc(C(C)C)cc3)C2=O)cc1O	-	1.9	-	-
O=C(Nc1ccc(F)cc1)c1ccc(F)c([N+](=O)[O-])c1	-	-	59	-
Cc1noc(C)c1C(=O)NCC1Cc2cc(-c3ccc(S(C)(=O)=O)cc3)ccc2O1 (stereo unspecified)	-	-	-	-
CN1CCN(C(=O)c2ccc(-c3cnc4c(n3)[nH]c(=O)n4-c3ccccc3)cc2)CC1	-	-	-	-
CCc1ccccc1NC(=O)c1sc2nc3c(cc2c1N)C(=O)CCC3	-	-	54.1	-
CCOc1ccc2nc(C)cc(Nc3ccc(Br)cc3)c2c1	-	-	-	-
CCN=C1SC(CC(=O)Nc2cccc(OC)c2)C(=O)N1CC (stereo unspecified)	-	-	-	-
COC(=O)c1cc(OC)c(OC)cc1NC(=S)Nc1ccc([N+](=O)[O-])cc1OC	-	-	-	-
Cc1ccccc1OCc1nc(-c2ccccn2)n[nH]1	-	-	-	-
CC(C)(C)NC(=O)Cn1nc2c3ccccc3nc(C3CC3)n2c1=O	-	-	44	-
O=C(Nc1ccc(Br)cc1)c1ccc(F)c(S(=O)(=O)NCc2ccco2)c1	-	-	43.0	-
COc1ccc(NC(=O)C(=O)NCC2CCCN2S(=O)(=O)c2ccc(C)cc2)cc1 (stereo unspecified)	-	-	61	-
CC(=O)OC(OC(C)=O)C12C=CC(C)(O1)C1C(=O)N(c3ccc4c(c3)OCO4)C(=O)C12 (stereo unspecified)	-	-	-	-
COc1ccc(Cc2cnc(NC(=O)COc3ccccc3OC)s2)cc1	-	-	48	-
Cc1nnc(NC(=O)Cn2c3c(c4ccccc42)CCC3)s1	-	-	-	-
